Assay results taken from PubChem BioAssay (NCI).
About 83,000 compounds went through this panel and 20% of them were active in at least one assay; those are over-represented in the sample as a whole.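 48-hour exposure, single concentration, 96-well plates; percent growth endpoint where 0 means no net growth. Active: below 10.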 Activity calls are given as the source filed them.

system: MDA-MB-468 breast; assay: NCI-60 one-dose screen, 48 h (100 = growth as untreated, 0 = no growth, -100 = all killed); conditions: 10 µM unless noted

Row | SMILES | growth
1 | CCOC(=O)c1ccccc1OC(=O)NNc1ccccc1 | 83.2% (inactive)
2 | COc1cc(/C=C2\C(=O)N(c3c(Cl)cccc3Cl)c3ccccc32)cc(OC)c1O | 57.4% (inactive)
3 | C#CC(C(C)C)N(CCO)CCCC (stereo not given) | 103% (inactive)
4 | Nc1n[nH]c2cccc(C#Cc3cccc(NC(=O)c4cc(N5CCOCC5)cc(C(F)(F)F)c4)c3)c12 | 85.6% (inactive)
5 | CN(C)CSc1nc2ccccc2s1 | 110% (inactive)
6 | Cc1c(C(=N)C(C#N)C#N)c(=N)oc2c1ccc1ccccc12 | 54.5% (inactive)
7 | C/C(=N/O)c1ccc(F)cc1 | 75% (inactive)
8 | CCOC(=O)c1ccc(NC(C)=O)o1 | 89.3% (inactive)
9 | C=C(CBr)[C@@H]1CC[C@]2(COC(C)=O)CC[C@]3(C)[C@H](CC[C@@H]4[C@@]5(C)CCCNC(C)(C)[C@@H]5CC[C@]43C)[C@@H]12 | 25.1% (inactive)
10 | COc1ccc(Cc2cnc(N)nc2N)cc1OC | 104% (inactive)
11 | COc1cc2ncn3c(=O)c4c5c(sc4nc3c2cc1OC)CCCCC5 | 107% (inactive)
12 | COc1cc2cc3c(nc2cc1OC)CCN3Cc1ccc(NC(=O)c2ccc(Cl)c(C(F)(F)F)c2)cc1 | 12.9% (inactive)
13 | C=C1CCC2C3(C)COC(c4ccc(OC)cc4Br)OC3CCC2(C)C1/C=C/C1=CCOC1=O (stereo not given) | 54.3% (inactive)
14 | C1=C2CCCC3=Cc4ccccc4OC23Oc2ccccc21 | 25.5% (inactive)
15 | CCCCCCNC(=O)Oc1ccc(/C(=C(/C)Cc2ccc(OC)cc2)c2ccc(OCCN3CCCCC3)cc2)cc1 | 88.6% (inactive)
16 | CNc1nc2c(s1)C(c1cc(F)ccc1F)CC(=O)N2 (stereo not given) | -2.32% (active)
17 | O=C1CCC/C=C\C[C@H]2C=CC(=O)/C2=C/C[C@H](C/C=C\CC(F)(F)F)O1 | -46.5% (active)
18 | OB1OCc2cc(/C=C/c3cccc(C(F)(F)F)c3)ccc21 | 5.08% (active)
19 | COc1cc2nc(Cl)nc(Nc3cccc(C(=O)/C=C/c4ccc(F)cc4)c3)c2cc1OC | 74.3% (inactive)
20 | O=C(/C=C/c1cccc(C(F)(F)F)c1)Nc1cccc(C(F)(F)F)c1 | 55.6% (inactive)

Row | SMILES | growth
21 | Cn1c(=O)c2c(nc(Nc3cc(=O)[nH]c(=O)[nH]3)n2Cc2ccccc2)n(C)c1=O | 84.7% (inactive)
22 | CCn1c2ccc(/C=N/N(C)S(=O)(=O)CCN(C)C)cc2c2cc(/C=N/N(C)S(=O)(=O)CCN(C)C)ccc21 | 40.4% (inactive)
23 | COc1ccc(/C(C)=C(\c2ccc(Cl)cc2)c2ccc(OCCN3CCCC3)cc2)cc1F | 37.5% (inactive)
24 | COc1ccc(C2=CN3CC=CC3CC2=O)cc1 (stereo not given) | 95.3% (inactive)
25 | O=C1c2ccccc2-c2c1c1cccnc1c(=O)n2C[C@H](O)CO | 88.4% (inactive)
26 | N[C@H](CS)C(=O)O | 93.1% (inactive)
27 | Cc1nc(-c2cn3c(n2)-c2ccc(-c4cnn(C(C)(C)C(N)=O)c4)cc2OCC3)n(C(C)C)n1 | -20.6% (active)
28 | COc1cc(OC)c(S(N)(=O)=O)cc1C(C)=O | 98.4% (inactive)
29 | COc1cc(/C=C\c2cc(OC)c(OC)c(OC)c2)cc(N/C=C\C(=O)c2c[nH]c3ccccc23)c1OC | -55.8% (active)
30 | CCN(CC)Cc1cc(Nc2nc(NC3CCC(N(C)C)CC3)c3ccccc3n2)ccc1OC (stereo not given) | -15.1% (active)
31 | CN1C(=O)C(=Cc2cn(Cc3ccccc3)c3ccc(Br)cc23)C(=O)N(C)C1=O | -49.4% (active)
32 | Cc1cccc(NC(=O)c2sc3nc4c(cc3c2N)C(=O)CCC4)c1 | 33.1% (inactive)
33 | O=C(C(=O)N1CCOCC1)c1ccc(O[C@H]2O[C@H](CO)[C@@H](O)[C@H](O)[C@@H]2O)cc1 | 97.5% (inactive)
34 | COc1ccc(C(=O)c2nc3ccccc3n2CC(=O)c2ccc(Cl)cc2)cc1 | 33.8% (inactive)
35 | NC(=S)N/N=C1\CCCC(C(F)(F)F)C1 (stereo not given) | 31.3% (inactive)
36 | CC1(C)CC(=O)C(c2c(-c3ccccc3)[nH]c3[nH]c(=S)[nH]c(=O)c23)=C(O)C1 | 109% (inactive)
37 | CCN1CCOC1C(C)C (stereo not given) | 109% (inactive)
38 | CCCCCCC/C(=N\N=C(N)N)c1ccc(O)cc1 | -79.7% (active)
39 | CC(C)(C)c1cc(C(=O)N2CCC(C(=O)NCCN)CC2)cc(C(C)(C)C)c1 | 82.4% (inactive)
40 | CCCC(C)(C)COC(=O)c1cccc(N)c1 | 109% (inactive)
